In PubChem BioAssay AID1239 (SRMLSC, 2008):
Out of some 190,000 compounds screened, about 3,100 (1.6%) were called active. Rule as the data show it: active = fold change above about 3.3; inconclusive = no clear call, values can overlap the other calls; inactive = below that. The sample as a whole holds a higher share of actives than the screen did.

Experiment: NF-kB upregulation, human neuronal cells – cell-based, HTS, primary screen (AID 1239)
Conditions: NF-kB reporter expression, at 12.5 µM, stronger effect = higher value

Fold change, inactive:
COc1ccc(-c2csc(NC(=O)COC(=O)c3ccc(Br)o3)n2)cc1 1.92, CC1CCN(CC(=O)c2c[nH]c3ccccc23)CC1 0.78, COc1ccc(OC)c(Nc2nc(-c3ccc(O)c(O)c3)cs2)c1 1.32, CC(NC(=O)COC(=O)c1ccc(Cl)cc1O)c1ccc(F)cc1 (stereo not drawn) 1.15, COc1ccc2nc(Nc3nc(-c4cc5ccccc5oc4=O)cs3)sc2c1 1.2, COc1cccc(NC(=O)CS(=O)(=O)c2cn(CC(=O)N3CCOCC3)c3ccccc23)c1 0.88, COC(=O)CCNC(=O)c1ccc2[nH]c(C)c(C)c2c1 0.99, C=CCN(C(=O)c1cc(C)cc(C)c1)C1(C(=O)Nc2ccccc2)CCN(C(C)C)CC1 0.87, O=C(/C=C/c1ccc(Cl)cc1)Nc1ccc(S(=O)(=O)Nc2ncccn2)cc1 0.93, Cc1ccc(NC(=O)c2csc3c2CCCC3)cc1 1.12, O=C(NCCC1=CCCCC1)c1ccc(Cl)c([N+](=O)[O-])c1 1.68, CN(c1nc2ccccc2n2c(-c3ccco3)nnc12)S(=O)(=O)c1ccccc1 0.98, COc1cc(NC(=O)c2cccs2)ccc1NC(=O)c1ccccc1Cl 0.87, COC(=O)C(=Nc1ccccc1)/C(C(=O)C(=O)N(C)c1ccccc1)=C(\O)c1ccc(Cl)cc1 0.95, O=C(O)c1ccc(N=NN2CCOCC2)cc1 1.3, Cn1cc([N+](=O)[O-])c(C(=O)Nc2cnn(Cc3ccc(F)cc3)c2)n1 0.64, CC1CCCN(CC(O)COc2ccc3c(c2)OCO3)C1 (stereo not drawn) 1.2, O=C(Nc1cccc(Cl)c1N1CCOCC1)c1ccc2c(c1)OCCO2 0.72, Cc1ccc(C(=O)N/C(=C\c2cccs2)C(=O)NCCc2ccccn2)cc1C 1.8, O=C(CSc1ccsc1[N+](=O)[O-])N1CCCCC1 1.39, O=C1Nc2ccccc2C12Nc1ccccc1S2 (stereo not drawn) 1.44, COc1cccc(CN(C)CC(=O)Nc2ccccc2C(=O)Nc2ccccc2)c1 0.95, CC(=O)Nc1cc2ccc(OC(C)=O)cc2oc1=O 1.34, CC(C)(C)NC(=O)Cn1cnc2cc([N+](=O)[O-])ccc2c1=O 1.11, CN(C)c1ccc(C=C2C(=O)OC3(CCCC3)OC2=O)cc1 1.03, NS(=O)(=O)c1ccc(NC(=O)COC(=O)c2ccc(Cl)nc2)cc1 0.87, CCOC(=O)N1CCN(Cc2nc3c(c(=O)n(C)c(=O)n3C)n2Cc2ccccc2)CC1 1.26, Cc1nc(-c2ccccc2)sc1C(=O)/C=C/N(C)C 1.77, Cn1nnnc1SCC(=O)Nc1nc2ccccc2s1 1.74, CC(=O)NC1C(Oc2ccc(C=O)cc2)OC(COC(C)=O)C(OC(C)=O)C1OC(C)=O (stereo not drawn) 1.36, O=c1cc(CSc2ccc(Cl)cc2)nc(N2CCOCC2)[nH]1 1.5, CNc1nc2c(C)cccn2c(=O)c1C=Nc1ccc(OC)cc1 1.61, COc1cc([N+](=O)[O-])ccc1NC(=S)N1CCN(c2ccccn2)CC1 1, COc1ccc(-c2cc(C)nc3nc(N)nn23)cc1 1.23, COc1ccc(CCNC(=O)CC2SC(=Nc3cc(C)cc(C)c3)NC2=O)cc1OC (stereo not drawn) 0.95, COc1cccc(OC)c1C(=O)Nc1ccc(N2CCCCC2)cc1 0.92, C/C(=N\NC(=S)NCc1ccccc1)C1CCCCC1 1.07, CC[n+]1c(C)n(-c2ccccc2)c2ccc(NC(C)=O)cc21 0.85, COc1ccc2[nH]c(=O)c(-c3noc(-c4ccc(F)cc4)n3)cc2c1 1.09, O=c1[nH]n2c(-c3ccccc3)nc(O)c2c2ccccc12 1.02, COc1ccc(C(=S)Nc2ccccc2)cc1 1.98, OCCNCc1cccc(OCc2ccccc2Cl)c1 0.98, COc1ccccc1C1C2=C(COC2=O)Nc2cc3c(cc21)OCO3 (stereo not drawn) 1.19, CCn1nc(C)c(CN2CCN(Cc3ccc(OC)c(C)c3C)C(CCO)C2)c1C (stereo not drawn) 1.19, COc1ccc(N2C(=O)/C(=C\c3ccco3)N=C2SCC(N)=O)cc1Cl 1.3, O=C(Nc1cccc(-c2nc3ncccc3o2)c1)c1ccco1 0.74, CCOC(=O)CCNC(=O)N1CCCC(C(=O)c2ccccc2SC)C1 (stereo not drawn) 1, COC(=O)C(C)NC(=O)COc1ccc2ccccc2c1 (stereo not drawn) 1.1, Cc1cc(C)c(OCCN2CC(C)OC(C)C2)c(Br)c1 (stereo not drawn) 1.58, COc1cc(NC(=S)NCc2ccc(S(N)(=O)=O)cc2)cc(OC)c1 1.03, C/C(=N\NC(=O)c1ccccc1C)c1ccc(N2CCOCC2)cc1 1.09, Cc1cccc(NC(=S)Nc2ccc(Cl)c(Cl)c2)c1 0.6, COc1ccc(/C=N/NC(=O)c2cccc(C(F)(F)F)c2)cc1 0.86, Cc1nn(C)c(C)c1S(=O)(=O)N1CCC(CO)(Cc2ccc(Cl)cc2)CC1 0.97, N/C(=N\OC(=O)/C=C/c1ccccc1)c1ccc(Br)cc1 1.46

Fold change, active:
O=C(Nc1ccccc1)c1cc2ccccc2[nH]1 3.43, Clc1ccc(Nc2nc(-c3cccs3)cs2)nc1 12.4, O=c1oc(/C=C/c2ccccc2)nc2ccccc12 4.63, COc1ccc(NC(=O)Nc2ccc3nsnc3c2)cc1 3.98, NC(=O)Cc1ccc2sc(-c3ccccc3)nc2c1 6.92, C/C(=N\Nc1nc2ccccc2[nH]1)c1cccs1 5.42, O=C(c1cc(-c2cccs2)on1)N1CCCCC1 5.06, Cc1cccc(-n2c(O)c(C=Nc3ccccc3N)c(=O)[nH]c2=O)c1 4.16, CCCOc1ccc(C(=O)NCCc2ccccc2)cc1 6.46, Cc1csc(NC(=O)Nc2ccccc2[N+](=O)[O-])n1 3.38, CC(C)(C)c1csc(NC2=NS(=O)(=O)c3ccccc32)n1 3.56, CSc1nc(N(C)NC(=O)c2cccc(C)c2)c2ccccc2n1 3.68, CCSc1nnc(NC(=O)c2ccc(C)cc2)s1 5.31
